Pf Dd2 growth = blocks in vitro growth of P. falciparum Dd2. P. falciparum Dd2 growth, SYBR Green, 72 h. Potency, µM (doses to about 28.9 µM), inactives show at the highest dose activity, negative = inhibition, most hits filed as inhibitors. hit rate 4.3% among 120,000; active = well fitted inhibition curve with a large enough effect;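 note: plate controls were DMSO vehicle for no effect and reference drug for full effect; nearly all actives have a fitted effect of over 65% in size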
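Infected erythrocytes (Dd2, 0.3% parasitemia, 2.5% hematocrit final) are added to compound in RPMI-1640/Albumax II medium, grown 72 h at 37C in low oxygen, then lysed with saponin/Triton-X containing SYBR Green and read by fluorescence.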
An asterisk follows results filed as active; i = inactive; [ ] = remark or other dose. The sample as a whole holds a higher share of hits than the screen did. Potency is the fitted concentration of half-maximal effect.

SMILES	Pf Dd2 growth
COCC(=O)N(C1CCOCC1)C1CCN(S(=O)(=O)c2cccnc2)CC1	28.0%
COc1cccc([C@@H]2Nc3ccc(C(=O)O)cc3[C@@H]3C=CC[C@@H]32)c1OC	1.6%
CC(C)NC(=O)C[C@@H]1O[C@H](CNCc2cccc(Cl)c2)[C@@H](O)[C@H]1O	7.6%[44.1 µM]
O=C(COc1ccccc1)NCc1ccc2c(c1)CCN2C(=O)c1ccc(Cl)cc1	61.7%
CC(C)CN(CCCNC(=O)CN1C(=O)COc2ccc(S(=O)(=O)N3CCCCCC3)cc21)CC(C)C	11.2µM*
O=C1CCN(C(=O)C2CCN(C(=O)CCc3ccccc3)CC2)CCCCCCN1	-1.4%
C[C@@H](NC(=O)N1CCOC[C@H]1c1ncc(-c2ccc(F)cc2)[nH]1)c1ccccc1	i
CN(CC1CCOC1)S(=O)(=O)Cc1ccccc1Cl (stereo not drawn)	1.9%[5.79 µM]
CN(Cc1cccnc1)c1nc2c(c(=O)[nH]1)CCN(Cc1ccc(Cl)cc1F)CC2	i[5.79 µM]
COC[C@@H]1CN(S(=O)(=O)c2ccccc2F)C[C@H]1c1ccncc1	-19.4%
CS(=O)(=O)N1CCCN(c2cc(C3CC(O)C3)nc(N)n2)CC1 (stereo not drawn)	-18.7%
O=C(O)[C@]12CN(Cc3ccncc3)C[C@H]1CN(C1CCOCC1)C2	-12.3%
O=C(c1ccc(C(F)(F)F)cc1)N1CCC2(C1)C(=O)N(Cc1ccccc1)c1ccccc12 (stereo not drawn)	-14.9%
O=C(NCc1ccc2c(c1)OCO2)c1nc(-c2cc(Cl)cc(Cl)c2)c2ccccn12	-26.3%
O=C1NCCCCCCN(Cc2ccncc2)[C@@H]2CN(S(=O)(=O)c3cccnc3)CC[C@@H]12	-2.1%
COc1ccc(CNc2cc3c(cn2)CN(Cc2ccccc2)CCN3)cc1OC	-15.4%[44.1 µM]
CN1[C@@H](CCC(=O)Nc2ccccc2)CNC(=O)[C@@H]2[C@H]1CCN2Cc1ccc(C(F)(F)F)cc1	i
O=C(NCC1CN(C(=O)CCc2ccccc2)CC12CN(c1ccccc1)C2)c1ccccc1 (stereo not drawn)	i
O=C(c1nc2sccn2c1Br)N1CCOCC1	11.6%[44.1 µM]
Cn1nccc1C(=O)N1CCC(N2C(=O)C3(CCCCC3)C2c2ccccc2)CC1 (stereo not drawn)	i
O=C(CC1CCCCC1)N1CCC2(CC1)NC(=O)N(c1ccc(F)cc1)N2	i
CCCCN(CCCC)S(=O)(=O)c1ccc2oc(C(=O)NCc3ccc(C)cc3)c(C)c2c1	8.91µM*
O=C([C@H]1C[C@H](Oc2ccccc2)CN1C(=O)c1ccccc1F)N1CCOCC1	-2.7%
CCc1nccc(CN2CCCC(CC3CC3)(C(=O)O)C2)n1 (stereo not drawn)	-7.9%
CN1CCC([C@@H]2CN(C(=O)NCCc3ccccc3)C[C@H]2C(N)=O)CC1	0.3%
SMILES	Pf Dd2 growth
COc1ccccc1C(=O)N1CCC(N2Cc3cnc(C)n3C2=O)CC1	i
COc1cccc(CNC(=O)c2ccc3c(c2)c(C)c(C)n3Cc2ccccc2)c1	0.7%
COc1cc(-c2onc(C)c2C(=O)NCCc2ccc(F)cc2)cc(OC)c1OC	i
O=C(NC1CC1)c1ccnc2[nH]ccc12	19.5%[44.1 µM]
CC(=O)NC1CC2(CCN(C(=O)Cc3ccc(O)cc3)CC2)c2ccccc21 (stereo not drawn)	1.5%
COCCOc1cc(C)c2c(c1C)C[C@H]([C@H](C)C(=O)NC1CCCC1)CC2	i
COCCNc1ncccc1-c1noc([C@@H]2CCCN2Cc2ccc(C(=O)O)cc2)n1	i
COC1CN(c2cccc(F)c2)C12CCN(C(=O)CC1CCCC1)CC2 (stereo not drawn)	-6.8%
Cc1cccc(C(=O)NCc2nnc3cc(-c4nc(C)no4)ccn23)c1	i
COc1ccc(C)cc1Nc1nc(-c2cccc(Cl)c2)c2c(n1)-c1ccccc1OC2	61.9%[0.594 µM]
CC(C)C[C@@H]1N[C@H](C(=O)NCc2ccccn2)Cc2cn(Cc3ccncc3)c3cccc1c23	-29.3%
O=C(Cn1cc(SCc2ccccc2Cl)c2ccccc21)N1CCCCCC1	-21.1%
Cc1ccc2nc(C3CCN(Cc4cccc(-c5ccsc5)c4)CC3)[nH]c(=O)c2c1	7.0%
CCCOc1ccc(CNC(=O)CN2CC3CC(C2)[C@H]2CCCC(=O)N2C3)cc1 (stereo partly drawn)	-24.4%
CCOc1ccc(CNC(=O)CCc2cn(CC)c3ccccc23)cc1	-11.6%
O=C(NCc1cccs1)c1nc(-c2ccc(F)cc2)c2ccccn12	-22.3%
COC(=O)c1c(-c2ccc(Cl)cc2)noc1N1CCN(c2cccc(C)c2C)CC1	4.47µM*
CNC(=O)[C@@H](c1ccccc1)N1CCC[C@H]1C(=O)NCc1ccncc1	11.6%[44.1 µM]
COCCNc1cc(N2CCN(C3CCCCC3)CC2)c2noc3c2c1C(=O)c1ccccc1-3	0.891µM*
Cc1ccccc1S(=O)(=O)N1CCn2nnc(CCC(=O)NC3CC3)c2C1	18.1%
C#CCNC(=O)c1cc(-c2cccc(C(F)(F)F)c2)c2nncn2n1	14.1µM*
CCCC1=Nc2cc(C(=O)NCc3ccccc3)ccc2Sc2ccccc21	11.2µM*
O=C(NCc1ccccc1)c1ccc2nccn2c1	-13.4%[44.1 µM]
CC1CCN(S(=O)(=O)c2ccc3nc(-c4cccnc4)cc(C(=O)NCCCOC(C)C)c3c2)CC1	i
Nc1nc2c(s1)C(c1ccc(F)cc1F)CC(=O)N2 (stereo not drawn)	-15.2%
SMILES	Pf Dd2 growth
CCN(CC)Cc1nc(C2(O)CCN(Cc3ccc(C(F)(F)F)cc3)CC2)cs1	11.2µM*
Oc1ccc(-c2cc3c(cn2)CN(Cc2ccccc2)CCN3)cc1F	3.98µM*
COc1cccc(F)c1C(=O)N1C[C@@H](CN2CCOCC2)[C@@H](CO)C1	-2.3%
O=C(c1ccc(CC2CCN(C(=O)c3ccccn3)CC2)cc1)N1CCOCC1	-13.6%
Cc1cc(/C=C(\C#N)C(=O)Nc2ccccc2)c(C)n1-c1ccc(F)cc1	-14.6%
COc1ccc(C(=O)N2CCOCC3(CN(Cc4ccccc4)C3)C2)cc1	-11.5%[44.1 µM]
COCC1CN(Cc2cccnc2)CC12CCNCC2 (stereo not drawn)	7.1%
Cc1ccc(CNC(=O)c2ccc3c(c2)c(C)c(C)n3Cc2ccc(Cl)cc2)o1	10µM*
Cc1cnccc1NCCNc1ncncn1	4.4%
Cc1c(C#N)c2ccccc2n1CC(=O)NC1CCOC2(CCOCC2)C1 (stereo not drawn)	-11.5%
Cc1ccc(-n2c3c(c(=O)[nH]c2=O)C(NS(=O)(=O)c2ccc(C)cc2)(C(F)(F)F)C(=O)N3)cc1 (stereo not drawn)	22.2%
CCOc1ccc(NC(=O)c2cc(S(=O)(=O)NC3CCCCCC3)ccc2F)cc1	3.98µM*
O=C([C@@H]1C[C@H](F)CN1C(=O)c1cccc(F)c1)N1CCOCC1	6.3%
COc1cccc(NS(=O)(=O)c2ccc3c(c2)CCCN3C(=O)C2CCC2)c1	-22.7%
CCc1nc2nccc(-c3ccc(OC)c(OC)c3)n2n1	-20.8%
Cc1ccc(CN2CC(Oc3ccccc3C(=O)NC3CC3)C2)o1	-15.7%

Compound activity from PubChem BioAssay.
